According to PubChem BioAssay (Tox21):
“And” between values parts separate entries of the source, which are not always exact repeats. Equal entries are not always repeated. Results filed as inconclusive are left out. Entries that show only a call come without a potency. Some structures have more than one record in an assay (separate samples or runs), and their calls can disagree. The source made the active and inactive calls. Unless noted, calls come from the whole dose curve; as a rule, active = well fitted curve in the direction sought with a large enough effect in the repeat runs; inconclusive = weak or mixed curves; inactive = no such curve, though single readings can be large; an effect the other way counts as inactive or inconclusive.

Tests used:
[1] = qHTS assay to identify small molecule antagonists of the estrogen receptor alpha (ER-alpha) signaling pathway using the BG1 cell line in the presence of 0.1 nM 17-beta-estradiol - cell viability counter screen (AID 1259241); note: nearly all actives have a fitted effect of over 40% in size
Method in brief: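 Measures cytotoxicity alongside the ER-alpha antagonist readout: VM7Luc4E2 cells, charcoal-stripped serum, 0.1 nM 17beta-estradiol final, 22 hr compound incubation at 37C, CellTiter-Fluor fluorescence.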

[2] = qHTS assay to identify small molecule antagonists of the androgen receptor (AR) signaling pathway using the MDA cell line in the presence of 0.5 nM R1881 - cell viability counter screen (AID 1259242); note: nearly all actives have a fitted effect of over 45% in size
Method in brief: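 Counter screen for cytotoxicity run in the same wells as the AR antagonist reporter screen: MDA-kb2 cells were treated 16 hr with test compounds and 0.5 nM R1881, then live-cell protease activity was measured by fluorescence.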

[3] = biological target: Estrogen receptor (Homo sapiens) (UniProt P03372); test: qHTS assay to identify small molecule antagonists of the estrogen receptor alpha (ER-alpha) signaling pathway using the BG1 cell line in the presence of 0.1 nM 17-beta-estradiol (AID 1259244); note: nearly all actives have a fitted effect of over 50% in size; note: potency is the fitted concentration of half-maximal effect
Sequence of Estrogen receptor (Homo sapiens) (P03372 whole entry, looked up): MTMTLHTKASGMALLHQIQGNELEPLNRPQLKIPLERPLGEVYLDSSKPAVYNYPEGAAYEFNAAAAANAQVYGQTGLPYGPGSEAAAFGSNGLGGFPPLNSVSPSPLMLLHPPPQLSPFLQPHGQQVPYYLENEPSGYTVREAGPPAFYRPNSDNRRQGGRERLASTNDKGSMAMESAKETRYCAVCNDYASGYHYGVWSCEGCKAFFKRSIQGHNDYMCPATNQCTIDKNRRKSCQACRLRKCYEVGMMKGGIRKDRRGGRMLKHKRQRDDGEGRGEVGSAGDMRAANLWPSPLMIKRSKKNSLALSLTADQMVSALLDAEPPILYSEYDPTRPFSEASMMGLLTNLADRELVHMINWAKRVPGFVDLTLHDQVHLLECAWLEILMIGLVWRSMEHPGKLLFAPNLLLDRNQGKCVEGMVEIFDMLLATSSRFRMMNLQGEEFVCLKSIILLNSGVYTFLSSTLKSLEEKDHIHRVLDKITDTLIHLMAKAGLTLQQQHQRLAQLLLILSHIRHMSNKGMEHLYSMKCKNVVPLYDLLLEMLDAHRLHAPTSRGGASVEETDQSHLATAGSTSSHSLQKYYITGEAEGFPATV
Method in brief: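 Cells: VM7Luc4E2, endogenous ER-alpha, 4x ERE-luc stable. Pre-culture 5 d, phenol red-free, charcoal-stripped FBS. Plated 24 h, compound + E2 0.1 nM final, 22 h 37C/5% CO2. Readout ONE-Glo luminescence.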

[4] = qHTS assay to identify small molecule phospholipidosis (PLD) inducers (AID 1259344; active = well fitted curve in the direction sought with a large enough effect; an effect the other way counts as inactive or inconclusive)
Method in brief: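 Phospholipidosis is scored by imaging LipidTOX-stained pits in HepG2 cells exposed to compound for 24 h at 37 C; pit counts and integrated intensities per well and per cell serve as outputs.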

[5] = qHTS assay to identify small molecule HDAC inhibitors (AID 1259364); note: top concentration of the series differs between compounds; nearly all actives have a fitted effect of over 45% in size
Method in brief: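 Luminescence from a cell-permeant luminogenic class I/II HDAC substrate reports endogenous deacetylase activity in intact HCT-116 cells treated with compounds for 2 h.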

[6] = qHTS assay to identify small molecule HDAC inhibitors - cell viability counter screen (AID 1259365); note: series mostly up to about 92 µM; nearly all actives have a fitted effect of over 50% in size
Method in brief: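 Following a 2hr exposure of overnight-plated wild-type HCT-116 cells to DMSO-delivered compounds, CellTiter-Glo was added and luminescence recorded after 30min at room temperature.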

[7] = qHTS assay to identify small molecule agonists of the sonic hedgehog signaling (Shh) pathway - cell viability counter screen (AID 1259366); note: nearly all actives have a fitted effect of over 50% in size; note: potency is the fitted concentration of half-maximal effect
Method in brief: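 After a 4hr attachment at 37C, NIH/3T3 cells bearing an integrated Gli1-driven luciferase reporter were dosed with compounds. Treatment lasted 24hr, with the final hour including CellTiter-Fluor for a fluorescence viability measurement.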

[8] = qHTS assay to identify small molecule antagonists of the sonic hedgehog signaling (Shh) pathway - cell viability counter screen (AID 1259367); note: nearly all actives have a fitted effect of over 55% in size; note: potency is the fitted concentration of half-maximal effect
Method in brief: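 Cells: 3T3 Gli1-Luc, 2,000/well, 4 hr pre-incubation. Compounds in DMSO, then conditioned medium. Incubation 24 hr, 37C, 5% CO2. CellTiter-Fluor at 23 hr, 1 hr, fluorescence.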

[9] = qHTS assay to identify small molecule agonists of the sonic hedgehog signaling (Shh) pathway (AID 1259368; calls by dose curve;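 note: NIH/3T3-derived 3T3Gli1-Luc cells carrying a stable Gli1-driven firefly luciferase reporter; series mostly up to about 92 µM; nearly all actives have a fitted effect of over 15% in size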)
Method in brief: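 3T3Gli1-Luc (NIH/3T3 clone, stable Gli1-Luc); 4 hr pre-incubation, then cpd in DMSO 24 hr, 37 C/5% CO2; luciferase reagent 30 min RT; luminescence.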

[10] = qHTS assay to identify small molecule antagonists of the sonic hedgehog signaling (Shh) pathway (AID 1259369; calls by dose curve; note: nearly all actives have a fitted effect of over 45% in size; note: potency is the fitted concentration of half-maximal effect)
Method in brief: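 3T3Gli1-Luc, conditioned-medium-stimulated, 24hr cpd, 37C/5% CO2; Gli1-driven firefly Luc luminescence after 30min RT with luciferase reagent. Cells plated 4hr before cpd.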

[11] = qHTS assay to identify small molecule agonists of the androgen receptor (AR) signaling pathway in the presence of an antagonist - cell viability counter screen (AID 1259379);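 note: MDA-kb2 human breast cancer cells carrying an MMTV luciferase reporter; series mostly up to about 92 µM; nearly all actives have a fitted effect of over 25% in size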
Method in brief: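 Cells: MDA-kb2 (MMTV-luc, AR and GR elements), 3,000/well, 5 hr settle. Added: nilutamide 3.0uM final, then compounds (15 conc.). Incubation: 16 hr, 37C, no CO2. Read-out: CellTiter-Fluor, 1 hr, fluorescence.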

[12] = qHTS assay to identify small molecule agonists of the estrogen receptor beta (ER-beta) signaling pathway - cell viability counter screen (AID 1259380); note: nearly all actives have a fitted effect of over 30% in size; note: potency is the fitted concentration of half-maximal effect
Method in brief: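 HEK293T ER-beta-UAS-bla; 2% CS-FBS; 6 hr pre-plate, 16 hr cpd at 37C/5% CO2; LiveBLAzer read first, then CellTiter-Glo 30 min RT, luminescence.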

[13] = biological target: Estrogen receptor (Homo sapiens) (UniProt P03372); test: qHTS assay to identify small molecule agonists of the estrogen receptor alpha (ER-alpha) signaling pathway in the presence of an antagonist (AID 1259383; calls by dose curve; note: nearly all actives have a fitted effect of over 15% in size; note: potency is the fitted concentration of half-maximal effect; for activation: top concentration of the series differs between compounds)
Method in brief: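 VM7Luc4E2, endog. ER-alpha + 4×ERE-luc; charcoal-stripped FBS, phenol red-free, 5 d; 24hr plating; +10.0nM ICI-182,780 (final); cpds 15 conc, 22hr, 37C/5% CO2; ONE-Glo luminescence.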

[14] = qHTS assay to identify small molecule agonists or antagonists of the thyroid stimulating hormone receptor (TSHR) signaling pathway - wild type cell line counter screen (AID 1259384; calls by dose curve)
Method in brief: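 Counter screen in untransfected Hek293: compounds (15-point titration, triplicate) plus phosphodiesterase inhibitor Ro20-1724 added after 18 h plating; 30 min RT. Intracellular cAMP via competitive d2/cryptate immunoassay, 1 h incubation.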

[15] = biological target: Thyrotropin receptor (Homo sapiens) (UniProt P16473); test: qHTS assay to identify small molecule antagonists of the thyroid stimulating hormone receptor (TSHR) signaling pathway (AID 1259385; calls by dose curve; note: nearly all actives have a fitted effect of over 20% in size)
Sequence of Thyrotropin receptor (Homo sapiens) (P16473 whole entry, looked up): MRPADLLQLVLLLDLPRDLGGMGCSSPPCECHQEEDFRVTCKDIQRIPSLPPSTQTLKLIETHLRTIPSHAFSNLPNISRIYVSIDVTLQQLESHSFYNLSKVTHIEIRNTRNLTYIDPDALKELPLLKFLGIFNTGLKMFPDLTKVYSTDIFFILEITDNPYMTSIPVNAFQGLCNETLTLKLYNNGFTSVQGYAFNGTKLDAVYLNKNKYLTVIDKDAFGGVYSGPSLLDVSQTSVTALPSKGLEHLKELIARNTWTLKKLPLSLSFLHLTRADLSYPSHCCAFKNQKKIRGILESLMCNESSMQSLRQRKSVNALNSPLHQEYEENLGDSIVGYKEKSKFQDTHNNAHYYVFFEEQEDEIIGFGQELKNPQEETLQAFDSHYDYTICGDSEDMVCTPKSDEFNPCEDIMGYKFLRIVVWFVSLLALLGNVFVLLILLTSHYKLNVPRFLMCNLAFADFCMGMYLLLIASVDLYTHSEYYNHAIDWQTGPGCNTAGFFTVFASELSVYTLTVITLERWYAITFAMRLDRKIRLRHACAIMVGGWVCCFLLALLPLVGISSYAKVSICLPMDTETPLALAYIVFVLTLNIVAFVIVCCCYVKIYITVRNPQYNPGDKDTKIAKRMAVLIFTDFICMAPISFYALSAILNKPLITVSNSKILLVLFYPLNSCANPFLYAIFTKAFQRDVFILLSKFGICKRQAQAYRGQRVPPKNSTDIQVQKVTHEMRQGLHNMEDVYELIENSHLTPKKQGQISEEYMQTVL
Method in brief: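 Antagonist mode: compound-treated TSHR-expressing HEK293 cells were stimulated with 1.5 ng/mL TSH (final) in presence of Ro20-1724 for 30 min at RT. HTRF cAMP detection after 1 h; each compound tested at 15 concentrations, triplicate.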

[16] = biological target: Estrogen receptor beta (Homo sapiens) (UniProt Q92731); test: qHTS assay to identify small molecule agonists of the estrogen receptor beta (ER-beta) signaling pathway (AID 1259377; active = well fitted activation curve with a large enough effect in the signal ratio in the repeat runs, not every such curve was filed as active; the % refers to the signal ratio)
Sequence of Estrogen receptor beta (Homo sapiens) (Q92731 whole entry, looked up): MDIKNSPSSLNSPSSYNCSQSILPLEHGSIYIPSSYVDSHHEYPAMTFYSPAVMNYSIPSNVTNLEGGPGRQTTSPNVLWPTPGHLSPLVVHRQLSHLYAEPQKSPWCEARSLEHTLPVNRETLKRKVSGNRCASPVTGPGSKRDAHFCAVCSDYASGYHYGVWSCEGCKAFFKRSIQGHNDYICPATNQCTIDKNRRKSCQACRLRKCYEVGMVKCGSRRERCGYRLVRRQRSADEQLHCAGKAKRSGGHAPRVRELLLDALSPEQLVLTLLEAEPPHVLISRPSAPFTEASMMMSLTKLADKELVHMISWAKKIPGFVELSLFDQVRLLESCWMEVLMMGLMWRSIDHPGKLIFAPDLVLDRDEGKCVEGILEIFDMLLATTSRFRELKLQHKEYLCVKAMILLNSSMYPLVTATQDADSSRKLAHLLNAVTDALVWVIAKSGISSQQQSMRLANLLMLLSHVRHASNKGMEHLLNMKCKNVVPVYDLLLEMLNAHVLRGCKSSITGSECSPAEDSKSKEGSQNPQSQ
Method in brief: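 In HEK293T cells bearing a UAS-beta-lactamase reporter under ER-beta control, DMSO-delivered compounds were incubated for 16 hr at 37C. Activity was detected as fluorescence 2 hours after LiveBLAzer B/G FRET substrate addition.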

[17] = qHTS assay to identify small molecule antagonists of the estrogen receptor beta (ER-beta) signaling pathway - cell viability counter screen (AID 1259382);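 note: HEK293T cells carrying ER-beta-UAS-bla reporter stimulated with estradiol; series mostly up to about 92 µM; nearly all actives have a fitted effect of over 55% in size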
Method in brief: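 Cells: ER-beta-UAS-bla HEK293T, 2,000/well, 2% CS-FBS, 6 hr settle. Cpd + E2 (1nM final), 16 hr, 37C/5% CO2. Bla FRET substrate 2 hr RT, then CellTiter-Glo 30 min RT, luminescence.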

[18] = biological target: Androgen receptor (Homo sapiens) (UniProt P10275); test: qHTS assay to identify small molecule antagonists of the androgen receptor (AR) signaling pathway using the MDA cell line in the presence of 0.5 nM R1881 (AID 1259243); note: nearly all actives have a fitted effect of over 50% in size; note: potency is the fitted concentration of half-maximal effect
Sequence of Androgen receptor (Homo sapiens) (P10275 whole entry, looked up): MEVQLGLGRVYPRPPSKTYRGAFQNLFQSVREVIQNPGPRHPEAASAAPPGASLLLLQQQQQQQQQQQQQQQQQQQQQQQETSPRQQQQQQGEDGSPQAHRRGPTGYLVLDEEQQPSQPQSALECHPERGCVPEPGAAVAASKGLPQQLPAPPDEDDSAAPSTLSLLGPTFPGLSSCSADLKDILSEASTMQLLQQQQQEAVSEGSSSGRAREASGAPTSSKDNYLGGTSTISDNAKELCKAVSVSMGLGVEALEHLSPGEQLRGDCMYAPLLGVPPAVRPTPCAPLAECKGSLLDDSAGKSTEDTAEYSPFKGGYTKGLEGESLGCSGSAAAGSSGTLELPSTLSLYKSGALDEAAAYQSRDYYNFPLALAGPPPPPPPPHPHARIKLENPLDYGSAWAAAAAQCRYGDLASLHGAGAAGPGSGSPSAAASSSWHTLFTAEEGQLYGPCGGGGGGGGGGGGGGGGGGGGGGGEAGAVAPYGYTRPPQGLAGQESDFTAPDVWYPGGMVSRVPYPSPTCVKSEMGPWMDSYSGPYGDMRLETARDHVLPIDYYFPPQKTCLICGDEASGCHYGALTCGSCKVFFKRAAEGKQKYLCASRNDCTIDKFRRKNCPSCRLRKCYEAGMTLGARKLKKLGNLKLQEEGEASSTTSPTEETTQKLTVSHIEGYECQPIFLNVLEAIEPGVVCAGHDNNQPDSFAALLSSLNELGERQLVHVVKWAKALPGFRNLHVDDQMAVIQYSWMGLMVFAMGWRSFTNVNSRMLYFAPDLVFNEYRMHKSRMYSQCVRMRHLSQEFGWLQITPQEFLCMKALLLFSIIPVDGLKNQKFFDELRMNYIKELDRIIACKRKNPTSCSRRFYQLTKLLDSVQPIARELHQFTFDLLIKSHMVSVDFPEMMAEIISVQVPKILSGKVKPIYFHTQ
Method in brief: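 Luciferase luminescence is the read-out: compounds are tested for suppressing 0.5 nM R1881-driven MMTV reporter activity in MDA-kb2 cells after 16 hr at 37C.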

[19] = biological target: Androgen receptor (Homo sapiens) (UniProt P10275); test: qHTS assay to identify small molecule agonists of the androgen receptor (AR) signaling pathway in the presence of an antagonist (AID 1259381; calls by dose curve; note: nearly all actives have a fitted effect of over 15% in size)
Method in brief: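 MDA-kb2 cells, 3,000/well, rested 5hr at 37C/0% CO2 → nilutamide 3.0uM final or buffer → compounds, 15 conc. → 16hr at 37C → ONE-Glo, 30min RT → luminescence.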

[20] = biological target: Estrogen receptor beta (Homo sapiens) (UniProt Q92731); test: qHTS assay to identify small molecule antagonists of the estrogen receptor beta (ER-beta) signaling pathway (AID 1259378; active = well fitted inhibition curve with a large enough effect in the signal ratio in the repeat runs, not every such curve was filed as active; the % refers to the signal ratio)
Method in brief: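 Antagonist mode: compounds added to beta-lactamase reporter HEK293T ER-beta-UAS cells stimulated with E2 (1nM final), 16 hr at 37C. LiveBLAzer B/G FRET substrate, 2 hours room temperature, fluorescence read-out.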

Row | SMILES | Potency [1] | Potency [2] | Potency [3] | outcome [4] | Potency [5] | outcome [6] | Potency [7] | Potency [8] | outcome [9] | Potency [10] | Potency [11] | Potency [12] | Potency [13] | outcome [14] | outcome [15] | Potency [16] | outcome [17] | Potency [18] | Potency [19] | Potency [20]
1 | CC(C)(Oc1ccc(CCNC(=O)c2ccc(Cl)cc2)cc1)C(=O)O | inactive | inactive | inactive | inactive | inactive | inactive | inactive | inactive | inactive | inactive | inactive | inactive | inactive | inactive | inactive | – | – | – | – | –
2 | O=[N+]([O-])c1ccc2nc[nH]c2c1 | inactive | inactive | inactive | – | inactive | inactive | inactive | inactive | inactive | inactive | inactive | inactive | inactive | inactive | inactive | inactive | inactive | – | – | –
3 | CNC(=S)N(C)C | inactive | inactive | inactive | – | inactive | inactive | inactive | inactive | inactive | inactive | inactive | inactive | inactive | – | – | inactive | – | – | – | –
4 | COC(=O)c1cccnc1 | inactive | inactive | – | inactive | inactive | inactive | inactive | inactive | inactive | inactive | inactive | – | – | inactive | inactive | – | – | inactive | inactive | –
5 | CCc1ccccc1CC | inactive | inactive | inactive | – | inactive | inactive | inactive | inactive | inactive | inactive | inactive | – | inactive | inactive | inactive | inactive | – | – | – | –
6 | CNC(=O)Oc1ccc2c(c1)[C@]1(C)CCN(C)[C@@H]1N2C | inactive | inactive | inactive | inactive | inactive | inactive | inactive | inactive | inactive | inactive | inactive | – | inactive | inactive | inactive | – | inactive | – | – | –
7 | OCc1cccc(Oc2ccccc2)c1 | inactive | inactive | – | – | inactive | inactive | inactive | inactive | inactive | inactive | inactive | inactive | – | inactive | inactive | – | inactive | 31.1 µM (active) | inactive | –
8 | CCCCCCCCCCCCCCCCO | inactive | inactive | inactive | inactive | inactive | inactive | inactive | inactive | inactive | inactive | inactive | – | inactive | inactive | inactive | inactive | – | – | – | –
9 | O=C(O)c1ccc(S(=O)(=O)N(Cl)Cl)cc1 | inactive | inactive | 38.8 µM (active) and inactive | inactive | inactive | inactive | inactive | inactive | inactive | inactive | inactive | inactive | inactive | inactive | inactive | inactive | inactive | – | – | –
10 | CCCCCCCCCCO | inactive | inactive | inactive | – | inactive | inactive | inactive | inactive | inactive | inactive | inactive | – | inactive | inactive | inactive | inactive | – | – | – | –
11 | CSc1ccc(Cl)cc1 | inactive | inactive | inactive | – | inactive | inactive | inactive | inactive | inactive | inactive | inactive | inactive | inactive | inactive | inactive | inactive | – | inactive | inactive | inactive
12 | O=c1[nH]cnc2[nH]ncc12 | inactive | inactive | inactive | inactive | inactive | inactive | inactive | inactive | inactive | inactive | inactive | inactive | inactive | – | – | inactive | – | – | – | –
13 | CN(C)c1ccc(O)c2c1C[C@H]1C[C@H]3[C@H](N(C)C)C(=O)C(C(N)=O)=C(O)[C@@]3(O)C(=O)C1=C2O | inactive | inactive | inactive | inactive | inactive | inactive | inactive | inactive | inactive | inactive | inactive | 86.3 µM (active) and inactive | inactive and 2.66 µM (active) | inactive | inactive | inactive | inactive | – | – | inactive
14 | OC1C(O)C(O)C(O)C(O)C1O (stereo unspecified) | inactive | inactive | inactive | inactive | inactive | inactive | inactive | inactive | inactive | inactive | inactive | – | inactive | inactive | inactive | – | inactive | – | – | –
15 | C=C(C)C(=O)OCC(C)C | inactive | inactive | inactive | – | inactive | inactive | 27.7 µM (active) and inactive | 7.8 µM (active) and inactive | inactive | 619 nM (active) and inactive | inactive | – | inactive | inactive | inactive | inactive | inactive | – | – | inactive
16 | CCCCC(C=O)CC (stereo unspecified) | inactive | inactive | inactive | – | inactive | inactive | inactive | inactive | inactive | inactive | inactive | inactive | inactive | inactive | inactive | inactive | – | – | – | inactive
17 | CC(=O)CC(C)(C)O | inactive | inactive | inactive | – | inactive | inactive | inactive | inactive | inactive | inactive | inactive | – | inactive | inactive | inactive | inactive | – | inactive | inactive | –
18 | COc1ccc(N)c(C)c1 | inactive | inactive | inactive | – | inactive | inactive | inactive | inactive | inactive | inactive | inactive | inactive | inactive | inactive | inactive | inactive | – | – | – | –
